Compounds with a hit are over-represented: about 12% of the library has one in this group of screens.
WT yeast gro inh: growth inhibition of WT yeast, mitochondrial fusion screen; mitochondrial fusion phenotypic screen, WT strain; inhibition, % at 10 µM; hit rate 2.1% among 190,000; in the data active = inhibition above about 58%; tested in S. cerevisiae
Lmaj promast: inhibitors of Leishmania major promastigote growth | Leishmania major promastigotes, resazurin fluorescence viability | inhibition, % at 10 µM | hit rate 9% among 200,000; in the data active = inhibition above about 50%;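 note: promastigotes grown with compound for 44 hours at 28 °C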
KCC2 mod: modulators of human KCC2 chloride dependent transport; hit rate 2.2% among 190,000; KCC2 cells, thallium flux FluoZin-2 fluorescence; Q9H2X9; B-score of Tl+ flux slope (higher = more flux/activation; lower = inhibition) at 10 µM;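 active = thallium flux slope and its plate-corrected score both differing from the plate sample mean at a set confidence after two filtering rounds, in either direction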;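 note: slope of fluorescence scaled to starting intensity during 10 to 20 s after thallium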
Calpain2 inh: calpain II (pig) inhibition. inhibition, % at 16 µM. hit rate 0.37% among 220,000. purified calpain II, fluorogenic peptide substrate, 30 min;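 active = inhibition above about 50%, limit read from the data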
ROMK primary: modulators of human ROMK potassium channel; P48048; Tet-inducible ROMK, thallium flux fluorescence; actives lie on both sides; B-score at 10 µM; hit rate 2% among 130,000;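 active = signal ratio slope over the read window, or its plate-corrected B-score, at least 3 SD from the plate mean, either direction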;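 note: B-score of the F/F0 ratio slope over 7 to 12 s after thallium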
* hit, by the source's call; x = no result shown.

SMILES | WT yeast gro inh | Lmaj promast | KCC2 mod | Calpain2 inh | ROMK primary
CN(C)S(=O)(=O)c1ccc(Cl)c(C(=O)Nc2ccccc2[N+](=O)[O-])c1 | 2 | 61* | -1.6 | 17 | -0.15
Cc1nn(-c2ccccc2)c(N)c1N=Nc1ccc(Cl)cc1 | 81* | 14 | 0.064 | 28 | x
Cc1ccc(S(=O)(=O)NCc2ccncc2)c(C)c1C | -6 | -2 | -0.0083 | -23 | -2.6
O=C1CC(c2cc(F)ccc2F)c2cc3c(cc2N1)CCC3 (stereo not given) | -4 | 18 | -0.48 | -6 | 2.4
Cc1cc(C(=O)COC(=O)c2ccc3c(c2)NC(=O)CS3)c(C)n1CCc1ccc(Cl)cc1 | -19 | -5 | 0.13 | -1 | 0.079
CCOC(=O)C1=C(C)OC(N)=C(C#N)C1c1cc2ccccc2nc1N1CCCCC1 (stereo not given) | 10 | 86* | 0.42 | -97 | -0.4
CC(=O)c1ccc(-c2ccc(C(=O)N3CCN(c4ccc(F)cc4)CC3)o2)cc1 | 30 | 23 | -0.57 | 68* | -0.81
CCS(=O)(=O)N1Cc2ccccc2CC1C(=O)Nc1nc2ccc(C)cc2s1 (stereo not given) | 43 | 92* | 0.27 | -20 | 0.39
CN(C)C(CNc1ncnc2sccc12)c1cccs1 (stereo not given) | 1 | 18 | 1.1 | -12 | -1.7
CCN(CC)C(=O)Cn1c(=O)n(-c2ccccc2)c(=O)c2sccc21 | -14 | 0 | -0.4 | -17 | 0.61
O=C(Nc1ccccc1)C12CC3CC(C1)CC(n1cnc([N+](=O)[O-])n1)(C3)C2 | 4 | 72* | 0.026 | -6 | x
CC(C)(C)c1ccccc1OCC(=O)Nc1ncn[nH]1 | -2 | 3 | 0.45 | 26 | -0.11
CCC(=O)N(Cc1cc(=O)[nH]c2ccccc12)C1CCCCC1 | 9 | -5 | -0.74 | -2 | -0.26
O=[N+]([O-])c1cc(CN2CCOCC2)c2cccnc2c1O | -13 | -4 | -0.58 | -13 | 0.25
O=C(CCN1CCOCC1)c1ccc2c(c1)OCCO2 | -1 | 100* | 0.22 | -13 | 0.17
CCOC(=O)c1cc(C)n(CCCN2CCOCC2)c1C | -1 | 90* | x | 17 | -0.75
CN(Cc1ccccc1)C(=O)COC(=O)c1ccc(S(=O)(=O)N(C)C)cc1 | 3 | 4 | -0.078 | 24 | -0.24
Cc1ccc2nc(NCCCN3CCOCC3)c(C=NCCCN3CCOCC3)c(=O)n2c1 | 11 | 79* | -0.19 | -34 | 0.49
c1ccc(-c2nc(N3CCCC3)nc3ccccc23)cc1 | 12 | 4 | -0.052 | -31 | x
Cn1c(=O)[nH]c(=O)c2c1nc(N/N=C/c1ccncc1)n2Cc1ccc(Cl)cc1 | x | x | 0.47 | -7 | -0.31
COc1ccc(CCN(C)C(=O)C2CCN(Cc3cccc(OC)c3OC)CC2)cc1OC | 0 | 5 | 0.09 | -22 | 0.57
C=C(C)COc1ccc(-c2[nH]ncc2-c2ccc(Br)cc2)c(O)c1 | 95* | 1 | -0.42 | 42 | 2.5
C=CCNc1ncnc2c1[nH]c1ccccc12 | 10 | 67* | 0.23 | -77 | x
CCOc1ccc2nc(SC3CC(=O)N(c4ccc(OC)cc4)C3=O)sc2c1 (stereo not given) | -12 | -2 | 0.3 | -4 | x
CCN1CCN(c2cc(C)c3cc(NC(=O)c4ccc5c(c4)OCO5)ccc3n2)CC1 | 18 | 100* | -0.13 | -22 | x
SMILES | WT yeast gro inh | Lmaj promast | KCC2 mod | Calpain2 inh | ROMK primary
CCOC(=O)c1sc(NC(=O)C2CCCO2)c(C(=O)OC)c1C (stereo not given) | x | -3 | x | x | x
COc1ccc(OC)c(S(=O)(=O)Nc2cccc(F)c2)c1 | -8 | 97* | x | -4 | -1.1
COc1ccc(/C=C2\CCCC3C2=NN(C(=O)CSc2ncn[nH]2)C3c2ccc(OC)cc2)cc1 (stereo not given) | 36 | 91* | 0.86 | -89 | 0.057
c1ccc(N(c2ccccc2)c2nc(-n3ccnc3)nc(-n3ccnc3)n2)cc1 | 98* | 28 | x | -34 | 0.6
Cc1nn(CC(=O)OCC(=O)NC(C)c2ccccc2)c(C)c1[N+](=O)[O-] (stereo not given) | -4 | -4 | -0.049 | -6 | 0.0066
CCOC(=O)c1ccc(-n2ccnc2)c(NC(=O)c2ccc(Cl)cc2)c1 | -4 | 81* | 0.86 | 12 | x
CCC(C)n1c(C)nc2c(c1=O)c1nc3ccccc3nc1n2CCC1=CCCCC1 (stereo not given) | 5 | 57* | x | -145 | x
Cc1ccccc1C(=O)NC(CC(C)C)C(=O)Nc1ccc(S(N)(=O)=O)cc1 (stereo not given) | -6 | 3 | 1.5 | 7 | -0.44
COc1ccc(CN2C(=O)/C(=C/c3ccncc3)SC2=S)cc1 | 0 | 68* | 0.57 | -13 | -1.1
Cc1c(C=N)c(O)n(C)c(=O)c1C#N | x | x | 0.0017 | 24 | -0.69
COc1ccc2nc(C)cc(SCC(=O)N/N=C/c3c(OC)ccc4ccccc34)c2c1 | -22 | 71* | 0.34 | -22 | 1.1
CC(C)Cn1c(=O)c(C(=O)Nc2ccccc2S(N)(=O)=O)c(O)c2ccccc21 | 73* | -6 | -1.2 | -235 | -0.7
COCCNC(=O)NC(=O)CN1CCCc2ccccc21 | -2 | -1 | 0.57 | 65* | 0.11
CN(c1ccccc1)S(=O)(=O)c1cccc(C(=O)OCC(=O)NCc2ccco2)c1 | -9 | 9 | -1.3 | -12 | 0.099
Cc1ccc(C(=O)Nc2ccc(C(=O)N3CCCCC3C)cc2)cc1 (stereo not given) | 8 | 3 | -0.34 | 37 | -0.77
CCSC1=C(C#N)C2(CCCCC2)C2=C(CC(C)(C)CC2=O)N1 | -1 | 22 | -1.1 | -134 | -0.98
COC(=O)[C@@]1(Cc2ccc(F)cc2)[C@H]2c3cc(C(=O)N4CCCC4)n(CCc4ccccn4)c3C[C@H]2CN1C(=O)c1ccccc1 | 20 | 99* | -0.8 | -35 | -2.1
CC(C)N(CC(N)=O)C(=O)c1sc2cc(F)ccc2c1Cl | 16 | -1 | -0.044 | -8 | 0.13
O=C(CN1CCN(c2ccc(F)cc2)CC1)c1ccc2c(c1)OCO2 | -4 | 88* | -3.3 | 14 | x
COc1ccccc1Cn1c2nc3ccccc3nc2c2c(=O)n(CC(C)C)cnc21 | x | x | x | x | 0.069
Cc1c(Cl)cccc1NC(=S)N1CCN(Cc2ccc3c(c2)OCO3)CC1 | 6 | 74* | 0.35 | -4 | x
CCN1CCN(c2nc(-c3ccncc3)nc3ccccc23)CC1 | -11 | 100* | 0.89 | -25 | x
COc1ccc(/C=N/N(Cc2ccccc2)c2ccccc2)cc1O | 83* | 3 | 0.69 | -15 | -0.2
c1ccc2nc(N3CCOCC3)cnc2c1 | -32 | -4 | 1.5 | -25 | 0.48
CCOc1ccc2nc(SCC(=O)Nc3ccc4c(c3)OCCO4)[nH]c2c1 | x | 97* | -0.66 | -29 | x
CCc1ccc2nc(Nc3ccc(OC)cc3OC)c(C#N)cc2c1 | 10 | 3 | 0.66 | 5 | x
CSc1ncccc1C(=O)Nc1ccc(S(=O)(=O)NC2=NCCCCC2)cc1 | 4 | -1 | 1.8 | -12 | -0.081
COc1ccc(CN2CCC(CO)(CCOc3ccccc3)CC2)cc1C | 15 | 85* | 1.5 | 25 | -0.94
Oc1ccc(/C=N/Nc2nc(N3CCCC3)nc(N3CCCC3)n2)cc1O | 13 | 3 | -0.24 | -45 | 0.14
